Sampled rows, rich in hits. Any-hit rate of the full collection: about 2.9%.
EP2 modulator = EP2 receptor (human) modulation | EP2-expressing cells, cAMP HTRF FRET, PGE2 co-stimulation | AID 940 | 260,000 tested, 0.83% active | induction, % at 25 µM | P43116;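 active = compounds whose cAMP rise, as percent of the full-agonist control response, exceeds 60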;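 note: rat C6 glioma line stably carrying human EP2 under a CMV promoter; the protocol text gives 20 µM as final concentration; 100% = response of wells given 1 µM PGE2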
Target sequence (P43116 whole entry, looked up): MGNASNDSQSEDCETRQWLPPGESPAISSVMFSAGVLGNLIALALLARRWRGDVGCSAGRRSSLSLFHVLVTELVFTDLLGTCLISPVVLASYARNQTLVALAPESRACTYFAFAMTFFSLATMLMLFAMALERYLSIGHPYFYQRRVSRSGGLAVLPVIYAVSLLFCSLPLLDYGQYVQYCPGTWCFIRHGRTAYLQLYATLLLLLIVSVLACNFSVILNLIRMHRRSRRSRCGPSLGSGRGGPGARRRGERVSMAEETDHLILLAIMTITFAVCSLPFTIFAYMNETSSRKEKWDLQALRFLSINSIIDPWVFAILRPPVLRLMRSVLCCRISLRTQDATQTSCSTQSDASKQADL
PG9 Ab binder = PG9 antibody binding by small molecule | TR-FRET gp120-PG9 antibody binding | 360,000 tested, 0.43% active | AID 624416 | inhibition, % at 6.7 µM; in the data active = inhibition above about 8.5%
RAM inhibit = yeast RAM network inhibition; 190,000 tested, 1.8% active; inhibition, % at 50 µM; S. cerevisiae dse1pr::URA3 reporter, 5-FOA growth OD615, 2 d; analog-sensitive cbk1-as2 kinase mutant strain;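 active = inhibition above a set limit, 3 SD over mean compound inhibition, cut at about 8.4% in these data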;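 note: 0% = DMSO-only wells with no growth and 100% = 10 µM 1-NA-PP1 full growth; inhibition rescues growth on 5-FOA so higher OD means more RAM inhibition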
SKN-1 inh = C. elegans SKN-1 inhibition; AID 624304; 360,000 tested, 0.49% active; inhibition, % at 21.8 µM; C. elegans VP596 Pgst-4::GFP/RFP ratio, acrylamide-induced, 24 h;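 active = interference check ratio from 0.5 to 1.5 plus GFP to RFP signal ratio inhibition reaching or exceeding a fixed threshold, cut at about 30% in these data, passing the limit was not always enough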
NR1D1 modulator = Rev-erb alpha (human) modulation; P20393; activity, % at 10 µM; AID 1259318; 370,000 tested, 0.79% active; Rev-erbα–FITC-DNA binding, fluorescence polarization, 90 min;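 active = activity above about 14%, limit read from the data; passing the limit was not always enough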;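 note: 0% = DMSO wells with 35 nM protein and 100% = DMSO wells with 750 nM protein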
PGE2 EP2 inh = inhibitors of human EP2 prostaglandin E2 receptor | inhibition, % at 25 µM | 260,000 tested, 0.52% active | C6 glioma cells expressing human EP2, cAMP TR-FRET; cells stimulated with saturating PGE2;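 active = percent inhibition above 40 after rounding to a whole number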;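 note: rat C6 glioma host cells with rolipram phosphodiesterase inhibitor present; the protocol text gives 20 µM as final concentration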
Rev-erbA confirm = Rev-erb alpha (human) modulation, hit confirmation; shares compounds with NR1D1 modulator; Rev-erb alpha FITC-DNA binding, fluorescence polarization, 90 min; activation, % at 25 µM; 3,000 tested, 61% active; AID 1259319;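 active = activation at or above a set limit, or at least 3 SD above the negative control mean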;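 note: 0% = 35 nM protein with DMSO and 100% = 750 nM protein high control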
RORg DNA counter = counter-screen for Rev-erb alpha modulators: RORgamma DNA binding; 910 tested, 8% active; purified RORgamma protein-FITC-DNA binding, fluorescence polarization; shares compounds with NR1D1 modulator; AID 1259320; IC50, µM;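 active = Compounds whose fitted half-maximal concentration for disrupting protein-DNA binding is below 10 micromolar; the record names Rev-erb in its text, so the target is in doubt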
* marks the source's active call; other numbers are inactive results; i = inactive; · = no result shown; ! = repeats disagree.

SMILES	EP2 modulator	PG9 Ab binder	RAM inhibit	SKN-1 inh	NR1D1 modulator	PGE2 EP2 inh	Rev-erbA confirm	others
CCOc1ccc(CCNC(=O)COC(=O)c2ccc(S(C)(=O)=O)cc2)cc1OCC	·	-2.1	·	8.9	17.2*	·	2.9
O=C(Cc1ccc(Cl)cc1)N1CCCC(c2noc(-c3ccccn3)n2)C1 (stereo not drawn)	-35.3	·	·	·	·	5.5	·
O=C(NCC1CCCO1)c1nn2c(C(F)(F)F)cc(-c3cc(Br)cs3)nc2c1Br (stereo not drawn)	·	0.2	·	10.9	22.9*	·	-4.1
COc1ccc(/C(O)=C2/C(=O)C(=O)N(CCN3CCOCC3)C2c2ccc(OC)c(OC)c2)c(C)c1 (stereo not drawn)	15.2	·	·	·	·	9.9	·
C=CCn1c(SCC(=O)Nc2cc(C)on2)nc2sc(C)c(C)c2c1=O	10.4	-0.8	0.2	32.3	53.7*	·	53.5*	RORg DNA counter=>40
Cn1ccnc1C(NC(=O)N1CCCCC1)c1ccc(F)c(F)c1 (stereo not drawn)	-1.4	·	·	·	·	·	·
CCC1=C(CC2NCCc3ccccc32)CC2c3cc(OC)c(OC)cc3CCN2C1 (stereo not drawn)	·	1.0	·	13.9	-2.4	·	·
CCOc1ccc(NC(=S)N(CCO)Cc2cc3cc(OCC)ccc3[nH]c2=O)cc1	-77.6	·	·	·	·	7.8	·
COc1cccc(CNc2nc3ccc(C)cc3n3cnnc23)c1	-5.0	1.8	·	4.9	26.2*	6.3	7.3
CCC(=O)c1ccccc1OCC(=O)Nc1c(C)cccc1C	23.6	0.8	-0.1	-12.8	2.6	3.8	·
Cc1c(Cl)ccc2c(C(N)=O)cc(-c3ccccn3)nc12	1.2	1.6	0.6	22.6	41.1*	11.1	35.2*	RORg DNA counter=>40
CCC(C)Nc1nc2c(C)cccn2c(=O)c1C=Nc1ccc(OC)cc1 (stereo not drawn)	14.4	1.8	1.7	3.2	0.2	-3.1	·
Cc1nc2c(C)cccn2c(=O)c1NC(=O)c1cccc2ccccc12	·	-0.6	·	2.5	28.7*	·	4.7
N#CCCN1CCCc2cc(N=Nc3ccc(C(F)(F)F)cc3)ccc21	-28.3	-1.0	·	8.0	17.5*	4.1	21.9*
Cn1cncc1CN(Cc1ccccc1)C1CC(C)(C)NC(C)(C)C1	7.2	·	·	·	·	4.1	·
COc1ccc2c(C)cc(SCC(=O)NC3CCCCC3)nc2c1	·	1.7	·	-7.1	121.3*	·	53.1*	RORg DNA counter=>40
Cc1nc(-c2ccccc2)nc2[nH]c(-c3ccccc3)cc(=O)c12	1.8	7.4	5.2	-30.4	90.1*	7.2	80.6*	RORg DNA counter=>40
N#CCOc1ccccc1CNC[C@H]1O[C@@H](n2cnc(C(N)=O)n2)[C@H](O)[C@@H]1O	·	0.6	·	14.8	16.3*	·	-6.6
Cc1ccc2[nH]c(=O)c(N3CCOCC3)c(-c3ccccc3)c2c1	47.0	0.4	3.1	15.0	28.4*	7.1	-0.3
COc1ccc(CNC(=O)C(C#N)c2nc3ccccc3nc2N2CCCC2)cc1 (stereo not drawn)	28.1	0.1	6.2	-53.9	41.9*	19.2	23.0*
CCc1cc2cccc(C)c2nc1SCC(=O)NC1CCCC1	·	2.7	·	13.9	20.6*	·	10.8
CCC(C)NC(=O)C1CCN(Cc2cccc(OC)c2O)CC1 (stereo not drawn)	-14.2	·	·	·	·	15.3	·
CCOC(=O)CC1C(=O)NCCN1c1nc2ccc(C)cn2c(=O)c1/C=C1\SC(=S)N(C(C)CC)C1=O (stereo not drawn)	-16.2	·	·	·	·	12.3	·
O=C(CSc1nnc(-c2cccs2)o1)c1ccc2c(c1)OCO2	·	·	·	·	114.8*	·	134.0*	RORg DNA counter=>40
COC(=O)c1c(C)noc1-c1ccc(Cl)cc1	34.4	-1.3	·	5.5	-0.9	2.8	·
O=C(NCc1ccc(F)cc1)c1c(O)c2cccc3c2n(c1=O)CCC3	47.3	1.2	0.9	-15.9	37.2*	12.6	10.5
COc1ccc(NCc2nnc(SCC(=O)Nc3cccc(Cl)c3)o2)cc1	-52.2	·	·	·	·	15.4	·
